Several values for one entry are separate records, joined by “and”; a condition that tells them apart may be missing. Equal values may be shown once. About 2,000 (36%) of roughly 5,500 compounds were called active. Not shown: some 18% with an inconclusive outcome. No stated cut-off is given here; in the data, active means normalized growth mostly below about 0.91 (no sharp cut-off); inconclusive means no clear call, values can overlap the other calls; inactive means mostly above about 0.92. The list shows a part of the results.
Experiment: chemical genetic growth profiling, strain panel (AID 1159580);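 further: tested at 20 µM; growth read once vehicle control cultures reached saturation at 30 °C; 1 = growth at the plate median or of vehicle wells; lower values mean less growth of the strain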
Conditions: S. cerevisiae deletion strains, growth OD

Measured: normalized growth

CCCCCCC(C)OC(=O)COc1ccc(Cl)cc1Cl (configuration not stated)
inactive: locus YAL013W, strain DEP1, hits give low values 0.981 | locus YAL021C, strain ccr4, hits give low values 0.991 | locus YAL026C, strain drs2, hits give low values 0.993 | locus YAL030W, strain snc1, hits give low values 0.99 | locus YBL061C, strain skt5, hits give low values 0.996 | locus YBR009C, strain hhf1, hits give low values 0.985 | locus YBR021W, strain FUR4, hits give low values 1 | locus YBR023C, strain chs3, hits give low values 0.99 | locus YBR171W, strain sec66, hits give low values 0.99 | locus YBR229C, strain ROT2, hits give low values 0.996 | locus YBR231C, strain swc5, hits give low values 0.984 | locus YBR279W, strain paf1, hits give low values 0.994 | locus YCL011C, strain gbp2, hits give low values 0.987 | locus YCL016C, strain dcc1, hits give low values 0.988 | locus YCL029C, strain bik1, hits give low values 1 | locus YCL061C, strain MRC1, hits give low values 0.993 | locus YCL069W, strain vba3, hits give low values 0.992 | locus YCR088W, strain abp1, hits give low values 0.996 | locus YDL005C, strain med2, hits give low values 0.996 | locus YDL035C, strain GPR1, hits give low values 0.955 | locus YDL040C, strain nat1, hits give low values 0.985 | locus YDL074C, strain BRE1, hits give low values 0.968 | locus YDL101C, strain DUN1, hits give low values 0.985 | locus YDL134C, strain PPH21, hits give low values 1 | locus YDL185W, strain tfp1, hits give low values 1.01 | locus YDL192W, strain arf1, hits give low values 1 | locus YDR001C, strain nth1, hits give low values 0.99 | locus YDR069C, strain doa4, hits give low values 0.97 | locus YDR101C, strain arx1, hits give low values 0.996 | locus YDR137W, strain rgp1, hits give low values 0.987 | locus YDR150W, strain NUM1, hits give low values 1.01 | locus YDR159W, strain sac3, hits give low values 0.992 | locus YDR162C, strain NBP2, hits give low values 0.939 | locus YDR195W, strain ref2 0.957 | locus YDR297W, strain sur2, hits give low values 0.988 | locus YDR318W, strain mcm21, hits give low values 1 | locus YDR334W, strain swr1, hits give low values 0.988 | locus YDR335W, strain msn5, hits give low values 0.994 | locus YDR388W, hits give low values 1 | locus YDR392W, strain spt3, hits give low values 0.997 | locus YDR502C, strain sam2, hits give low values 1 | locus YEL003W, strain gim4, hits give low values 0.988 | locus YEL037C, strain rad23, hits give low values 0.995 | locus YEL061C, strain CIN8 (second series), hits give low values 0.988 | locus YEL061C, strain CIN8, hits give low values 0.986 | locus YER015W, strain faa2, hits give low values 0.991 | locus YER016W, strain bim1, hits give low values 0.99 | locus YER110C, hits give low values 1 | locus YER111C, strain swi4, hits give low values 1 | locus YER155C, strain BEM2 (second series), hits give low values 0.989 | locus YER155C, strain BEM2, hits give low values 0.976 | locus YER167W, strain BCK2, hits give low values 0.986 | locus YFR010W, strain ubp6, hits give low values 0.992 | locus YGL078C, strain dbp3, hits give low values 0.996 | locus YGL086W, strain mad1, hits give low values 0.997 | locus YGL167C, strain pmr1, hits give low values 0.993 | locus YGL173C, strain kem1, hits give low values 0.989 | locus YGL227W, strain vid30, hits give low values 0.979 | locus YGL240W, strain doc1, hits give low values 1 | locus YGL248W, strain PDE1, hits give low values 0.991 | locus YGL253W, strain hxk2, hits give low values 0.987 | locus YGR078C, strain PAC10, hits give low values 0.988 | locus YGR135W, strain pre9, hits give low values 1.01 | locus YGR229C, strain SMI1, hits give low values 0.891 | locus YGR252W, strain gcn5, hits give low values 1 | locus YHR013C, strain ard1, hits give low values 0.988 | locus YHR027C, strain rpn1, hits give low values 0.996 | locus YHR030C, strain SLT2, hits give low values 0.974 and 1.03 | locus YHR079C, strain IRE1 (second series), hits give low values 0.997 | locus YHR079C, strain IRE1, hits give low values 1.02 | locus YHR094C, strain hxt1, hits give low values 0.998 | locus YHR129C, strain ARP1, hits give low values 0.977 | locus YHR142W, strain chs7, hits give low values 0.988 | locus YHR200W, strain rpn10, hits give low values 0.993 | locus YIL066C, strain RNR3, hits give low values 0.963 | locus YIL073C, strain SPO22, hits give low values 0.957 | locus YIL125W, strain kgd1, hits give low values 0.996 | locus YIR030C, strain dcg1, hits give low values 0.996 | locus YJL092W, strain hpr5, hits give low values 0.994 | locus YJL095W, strain BCK1 (second series), hits give low values 0.983 | locus YJL095W, strain BCK1, hits give low values 0.94 and 1.03 | locus YJL115W, strain asf1, hits give low values 0.989 | locus YJL129C, strain trk1, hits give low values 0.953 | locus YJL134W, strain LCB3, hits give low values 0.98 | locus YJL154C, strain vps35, hits give low values 0.994 | locus YJL164C, strain tpk1, hits give low values 0.969 | locus YJL166W, strain qcr8, hits give low values 0.989 | locus YJL168C, strain set2, hits give low values 1 | locus YJL187C, strain SWE1 (second series), hits give low values 0.998 | locus YJL187C, strain SWE1, hits give low values 0.992 | locus YJR043C, strain POL32, hits give low values 0.969 | locus YJR066W, strain TOR1, hits give low values 0.949
